Test results taken from ChEMBL document CHEMBL3433997, “St. Jude Leishmania screening dataset” (2016).

What was measured:
Assay type in all cases: functional
[1] = target: Solute carrier family 2, facilitated glucose transporter member 1 (Homo sapiens) (UniProt P11166); experiment: ST_JUDE_LEISH: Cytotoxicity at 2uM final concentration against transgenic Leishmania Mexicana promastigotes LmGLUT1 that are glucose transport deficient and complemented with the human glucose transporter GLUT1. Activity is measured by DNA content using SYBR green in vitro
Sequence of Solute carrier family 2, facilitated glucose transporter member 1 (Homo sapiens) (P11166 whole entry): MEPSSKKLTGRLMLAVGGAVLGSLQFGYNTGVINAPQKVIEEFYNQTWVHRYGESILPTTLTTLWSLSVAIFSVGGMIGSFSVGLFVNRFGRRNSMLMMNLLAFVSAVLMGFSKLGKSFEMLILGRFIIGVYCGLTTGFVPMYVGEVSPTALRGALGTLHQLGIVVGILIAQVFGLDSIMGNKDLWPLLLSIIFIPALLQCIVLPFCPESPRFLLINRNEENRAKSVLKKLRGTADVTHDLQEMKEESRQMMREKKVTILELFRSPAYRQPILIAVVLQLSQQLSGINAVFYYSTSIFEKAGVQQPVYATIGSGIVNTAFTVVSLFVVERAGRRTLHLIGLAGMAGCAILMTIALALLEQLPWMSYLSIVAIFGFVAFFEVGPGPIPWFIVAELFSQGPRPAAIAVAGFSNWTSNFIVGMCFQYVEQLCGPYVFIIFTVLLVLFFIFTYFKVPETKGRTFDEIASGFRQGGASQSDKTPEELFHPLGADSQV

[2] = target: Hexose transporter 1 (Plasmodium falciparum) (UniProt O97467); experiment: ST_JUDE_LEISH: Cytotoxicity at 2uM final concentration against transgenic Leishmania Mexicana promastigotes LmPfHT that are glucose transport deficient and complemented with the Plasmodium falciparum hexose transporter. Activity is measured by DNA content using SYBR green in vitro
[3] = target: Glucose transporter (Leishmania mexicana) (UniProt O61059); experiment: ST_JUDE_LEISH: Cytotoxicity at 2uM final concentration against transgenic Leishmania Mexicana promastigotes LmGT2 that are glucose transport deficient and complemented with the L. Mexicana glucose transporter 2. Activity is measured by DNA content using SYBR green in vitro

| SMILES | inhibition [1] [%] | inhibition [2] [%] | inhibition [3] [%] |
| --- | --- | --- | --- |
| CCCCOC(=O)c1ccc(Nc2cc(C)nc3ccc(OC)cc23)cc1 | 14.7 | 12.5 | 6.35 |
| CCCCCCCCc1c(C)nc(C)c(I)c1O | -1.12 | 0.28 | -2.61 |
| CCOc1c(CNCCCCCCNCc2ccc3ccccc3c2OCC)ccc2ccccc12 | 3.4 | 4.82 | 1.99 |
| COc1ccc(CN2CCN(CCCCNC(=O)c3ccc(NC(=O)c4ccc(Cl)cc4)cc3)CC2)c(OC)c1 | 6.23 | 4.9 | 6.03 |
| NC1CCN(Cc2ccc(-c3ccc(-c4nc5cc(F)ccc5[nH]4)s3)cc2)C1 (stereo not drawn) | 0.37 | 4.62 | 5.81 |
| Cc1cc(C(=O)CN2C(=O)NC3(CCCc4ccccc43)C2=O)c(C)n1Cc1ccc(F)cc1 (stereo not drawn) | 2.81 | 2.54 | 5.14 |
| CCc1nc(N)nc(N)c1-c1ccc(F)c(F)c1 | 3 | 5.22 | 3.74 |
| CN(C)Cc1ccc(-c2cc3c(Nc4ccc(OCc5cccc(F)c5)c(Cl)c4)ncnc3s2)[nH]1 | 2.15 | 2.19 | 2.33 |
| COc1ccc(C(=O)Nc2cc(Br)c3c(c2)CNCC3)cc1C(F)(F)F | 4.52 | 1.74 | 1.37 |
| CS(=O)(=O)CCNCc1nc(-c2ccc3c(Nc4ccc(F)c(O)c4)ccnc3c2)cs1 | 0.96 | 0.78 | 0.48 |
| Cn1nccc1C(=O)NCCNCc1cccc(-c2ccc(-c3nc4cc(C(F)(F)F)ccc4[nH]3)s2)c1 | 16.3 | 15.5 | 14.6 |
| COc1ccc(-c2cccc(CNC3CCN(C)CC3)c2)cc1S(=O)(=O)NCc1ccccc1 | 4.97 | 4.06 | 4.42 |
| COc1ccc(NC(=O)Nc2ccc(Nc3nc(C)cc(N4CCCC4)n3)cc2)cc1 | 4.49 | 3.69 | 1.68 |
| CN(C)CC1CCCN1Cc1ccccc1-c1cnn(C)c(=O)c1Oc1ccccc1F (stereo not drawn) | 2.45 | 1.75 | 0.1 |
| CC(=O)N(Cc1nc(-c2cc(C(F)(F)F)cc(C(F)(F)F)c2)cs1)c1c(C)cccc1C | 4.36 | 4.86 | 4.36 |
| CCCc1cc(=O)oc2cc(OC)c(C(=O)CC(C)C)c(OC)c12 | 0.58 | 3.76 | 6.92 |
| O=C(NCCc1cccc(Cl)c1Cl)c1ccc(N2CCN(c3ccncc3)CC2)nc1 | 38.6 | 16.9 | 21.8 |
| Cc1ccc(CNc2ccc3ncc(-c4cccc(C(=O)NCCN(C)C)c4)n3n2)c(C)c1 | 5.82 | 5.31 | 4.49 |

| SMILES | inhibition [1] [%] | inhibition [2] [%] | inhibition [3] [%] |
| --- | --- | --- | --- |
| Nc1c2ccccc2nc2cc(C(F)(F)F)ccc12 | 2.83 | 5.91 | 1.3 |
| O=C(NCCN1CCCC1)N1CCCN(c2ncnc3cc(-c4ccc(F)cc4)sc23)CC1 | -1.05 | -2.33 | 4.44 |
| O=C(NCCCCCN1CCC(c2c[nH]c3ccccc23)CC1)Nc1cccc(Cl)c1 | 2.7 | 0.53 | 0.16 |
| CCCCCCn1c2c(c(=N)c3c1CCC3)CCC2 | 86.4 | 85.9 | 83.1 |
| OC1(C(F)(F)F)CC(c2ccccc2)=NN1c1nncc(-c2ccccc2)n1 (stereo not drawn) | 0.8 | 0.53 | 1.18 |
| Cc1cccc(Cn2ccc3c(N)nc(N)nc32)c1 | 4.57 | 3.14 | 3.04 |
| NCc1ccc(-c2ccccc2CNC2CCN(Cc3ccccc3)CC2)cc1 | 2.4 | 2.46 | 1.44 |
| C(=Cc1ccccc1)C=NN=c1cc[nH]c2ccccc12 | -0.05 | 1.5 | -2.14 |
| COc1ccc(NC(=O)Nc2ccc(C)c(-c3ccc(C(=O)Nc4ccncc4)cc3)c2)cc1 | 1.53 | 1.45 | 0.71 |
| Cc1ccc(N2CCN(CCCCNC(=O)c3ccc(NC(=O)c4ccc(Cl)cc4)cc3)CC2)c(C)c1 | 3.93 | 5.9 | 2.64 |
| CN1CCC(NCc2ccc(-c3ccc(S(=O)(=O)NCc4ccccc4)s3)cc2)CC1 | 6.58 | 6.78 | 4.55 |
| CC1(C)NC(=N)N=C(NOCC=Cc2ccccc2)N1 | 3.05 | 2.87 | 3.12 |
| COc1ccc(-c2nc3c(NCc4ccccc4)nccc3[nH]2)c(OC)c1 | 4.06 | 4.06 | 2.67 |
| CNC(=O)/C=C/c1cc(NC(=O)Nc2cc(C)nc3c(F)cccc23)ccc1OC | 3.93 | 2.38 | 3.44 |
| FC(F)(F)c1ccc2[nH]c(-c3cccc(-c4ccc(CNCc5ccccc5)cc4)c3)nc2c1 | -0.08 | -1.13 | -0.47 |
| O=C(Nc1ccc(-c2nc3ccccc3[nH]2)cc1)c1cccc(S(=O)(=O)N2CCCC2)c1 | 6.3 | 2.8 | 5.05 |
| Fc1ccc2[nH]c(-c3ccc(-c4ccc(CN5CCC(CCN6CCCCC6)CC5)cc4)cc3)nc2c1 | 7.35 | 9.43 | 3.31 |
| CC(C)c1ccc(-c2noc(SCC(=O)N(C)c3ccc(F)cc3)n2)cc1 | -1.33 | 0.23 | -0.55 |
